Compound activity (PubChem BioAssay)
Tb PYK inh: blocks Trypanosoma brucei pyruvate kinase. Q57TT1. Potency, µM (series often up to 76.8 µM), for the others: at the highest dose activity, negative = inhibition, actives largely listed as inhibitors. TbPYK enzyme, Kinase-Glo Plus ATP luminescence, 45 min. AID 624173. 410,000 compounds, 0.12% hits; also: % is scaled to controls: 0 for no effect and ±100 for the full control effect; nearly all actives have a fitted effect of over 50% in size
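TbPYK + substrate in 50 mM TEA pH 7.2, 100 mM KCl, 10 mM MgCl2, 0.05% BSA, 0.01% Tween-20; cpd pinned; ADP 130 uM final; 45 min RT; Kinase-Glo Plus 10 min; luminescence endpoint.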
NS1 inh: blocks influenza NS1 protein function. 270,000 compounds, 0.4% hits. Potency, µM (doses to about 46.1 µM), without a hit: top-dose activity, positive = more growth; calls by dose curve; also: actives are rising curves; nearly all actives have a fitted effect of over 50% in size
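Read-out: OD600 growth recovery of NS1-expressing budding yeast. Cells grown overnight at 30C in -URA glucose medium, washed, resuspended and diluted 1:100 in 2% galactose assay medium, pH 6.0. Same strain lacking NS1 served as positive control.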
RE007 growth inh: less growth of the S. pombe RE007 Vpr strain; S. pombe RE007 Vpr strain, BacTiter-Glo ATP luminescence, 24 h; Potency, µM (titrated, usually from 92.2 µM), for the others: at the top dose activity change, negative = less growth, usual class: inhibitors; 360,000 compounds, 0.21% hits; active = well fitted falling curve with a large enough effect; inconclusive = small, poorly fitted or top-dose-only effect; inactive = no such curve, though single readings can be large or run the other way; also: % is scaled to controls: 0 for no effect and ±100 for the full control effect; nearly all actives have a fitted effect of over 50% in size
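Fission yeast RE007 carrying one integrated HIV-1 vpr copy, seeded at OD 0.01 in PMG+AL medium with 23 nL pinned compound. Grown 24 h at 30 degrees; viability read by BacTiter-Glo luminescence after 5 min.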
LmPK inh: inhibitors of Leishmania mexicana pyruvate kinase; Q27686; purified LmPK, Kinase-Glo ATP luminescence, 1 h; Potency, µM (series often up to 57.5 µM), for inactives: at the highest dose activity change, negative = inhibition, usual class: inhibitors; 290,000 compounds, 0.37% hits; also: % is scaled to controls: 0 for no effect and ±100 for the full control effect
Target sequence (Q27686 whole entry, looked up): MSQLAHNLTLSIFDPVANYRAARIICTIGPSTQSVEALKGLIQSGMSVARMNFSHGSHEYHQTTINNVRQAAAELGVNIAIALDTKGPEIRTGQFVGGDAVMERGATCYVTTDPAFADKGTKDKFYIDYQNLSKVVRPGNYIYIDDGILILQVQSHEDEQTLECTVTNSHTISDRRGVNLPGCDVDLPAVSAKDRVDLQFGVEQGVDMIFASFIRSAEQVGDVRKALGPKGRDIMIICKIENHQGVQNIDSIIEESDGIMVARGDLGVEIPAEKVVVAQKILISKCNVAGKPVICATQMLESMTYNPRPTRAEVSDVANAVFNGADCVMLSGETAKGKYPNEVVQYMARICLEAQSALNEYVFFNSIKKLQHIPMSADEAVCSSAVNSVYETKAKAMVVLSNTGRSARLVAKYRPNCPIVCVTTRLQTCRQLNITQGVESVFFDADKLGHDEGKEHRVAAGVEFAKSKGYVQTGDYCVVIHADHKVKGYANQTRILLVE
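In 50 mM imidazole pH 7.2 with 7 mM MgCl2, LmPK (0.1 nM) turned over PEP (0.5 mM) and ADP (0.1 mM) for 1 h at room temperature. Luciferase read-out of ATP.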
* = called active by the depositor; ? = inconclusive; nt = no result shown; [ ] = another dose, or the depositor's remark. The list is not random: actives were taken first. Their share in the collection is about 0.77%. Unless noted, calls follow the shape of the dose curve; as a rule, active = well fitted curve in the direction sought with a large enough effect; inconclusive = small, poorly fitted or top-dose-only effect, or another doubt; inactive = no such curve, though single readings can be large; an effect the other way counts as inactive or inconclusive. Potency is read from the fitted curve at half-maximal effect.

SMILES	Tb PYK inh	NS1 inh	RE007 growth inh	LmPK inh
CCC(=O)OC1CCC2C3CCc4cc(O)ccc4C3CCC12C (stereo not drawn)	0%	nt	nt	nt
CCOc1ccc(-c2ccc(SCC)nn2)cc1	?	-48%	-8%	11µM*
C/C(=C\C(=O)Nc1ccccc1C(=O)O)c1ccc2ccccc2c1	-3%	nt	nt	nt
Cc1ccc2c(c1C)-c1c(ccc(C)c1C)C(=O)C2=O	1%	nt	45µM*	nt
Cc1cccc(C(=O)OCc2cc(=O)n3nc(C4CC4)sc3n2)c1	0%	nt	nt	nt
O=C(/C=C/c1ccccc1)Nc1cccnc1Cl	0%	-11%	-15%	-26%
Cc1ccc(CNC(=O)CSc2c(C(C)C)cnc3c2c(=O)n(C)c(=O)n3C)cc1	-2%	nt	nt	nt
O=C1c2ccccc2C(=O)N1CCSc1n[nH]c(=S)s1	28µM*	1%	-7%	17%
COc1ccc(OC)c(CNC(=O)c2ccc3nc(C(C)C)oc3c2)c1	0%	nt	nt	nt
CC(=O)C1=C(C)NC(SCC(N)=O)=C(C#N)C1CC(C)C (stereo not drawn)	?	nt	7%	-2%
CC(c1ccc(F)cc1)n1c(-c2ccc3ccccc3n2)n[nH]c1=S (stereo not drawn)	-13%	-6%	9%	11µM*
COc1cccc(N/C=C/C(=O)c2ccc(Br)cc2)c1	-4%	nt	9%	nt
Cc1ccc(C)c(-n2c(Cc3cccs3)n[nH]c2=S)c1	?	16%	-7%	10µM*
C=CCC1(O)CCC2C3CCC4=CC(=O)CCC4=C3C=CC21C (stereo not drawn)	-16%	nt	nt	nt
O=C1[O][Sb-]23[O]C(=O)C([O]2)C2[O][Sb-]4([O]C(=O)C([O]4)C1[O]3)[O]C2=O	3%	nt	nt	nt
Cc1cccn2c1nc(=S)n2C(=O)c1ccco1	-25%	7%	4%	10µM*
O=C(O)c1ccccc1NS(=O)(=O)c1cccc(-n2sc3ccccc3c2=O)c1	5µM*	16%	1%	-19%
Cc1cccc(N2CCN(C(=O)CN3CCOc4ccccc43)CC2C)c1 (stereo not drawn)	-3%	-53%	9%	16%
Clc1ccc2c(NC3CCC(N4CCCCC4)CC3)ccnc2c1 (stereo not drawn)	nt	0%	nt	nt
COc1ccc(OC)c(NC(=O)c2ccccc2N(Cc2ccccc2)S(C)(=O)=O)c1	13µM*	-8%	4%	6%
Clc1ccc2c(SCC3CO3)c3ccccc3nc2c1 (stereo not drawn)	-20%	nt	1µM*	nt
O/N=C/c1cc(Br)ccc1OCc1ccccc1F	0%	nt	40µM*	nt
NC1=C(Cl)C(=O)c2ccc(S(N)(=O)=O)cc2C1=O	-6%	nt	-29%	nt
O=C(OCC(=O)c1cccs1)c1ccccc1	-4%	?	3%	16µM*
CC(C)=C[C@H]1[C@@H](COC(=O)c2cc3c(cc2Cl)OCO3)C1(C)C	nt	6%	nt	nt
SMILES	Tb PYK inh	NS1 inh	RE007 growth inh	LmPK inh
CCCCn1c(CCn2nc(C)c(Br)c2C)n[nH]c1=S	?	2%	14%	18µM*
CC(C)N(C(=O)c1cc2c(Cl)nc3ccccc3c2s1)C1CCCCC1	-5%	nt	nt	nt
S=c1[nH]cc(-c2ccccc2)n1-c1ccccc1Cl	0%	2%	0%	?
CC[C@H](O)C(C[C@H](C)N(C)C)(c1ccccc1)c1ccccc1	0%[157 µM]	nt	nt	nt
O=Cc1ccccc1C=O	5%	nt	nt	nt
O=C(Nc1cccc(Br)c1)c1cc(S(=O)(=O)N2CCCCC2)c[nH]1	6%	nt	nt	nt
CCCCCCCCOC(=O)c1ccc(N)cc1	-2%	3%	28µM*	7%
Cn1c(=O)c(C(=O)NNC(=O)c2ccc(Br)cc2)c(O)c2ccccc21	0%	-91%	28µM*	0%
O=P(O)(O)C(O)(Cc1cnc2ccccn12)P(=O)(O)O	1%	nt	nt	nt
c1ccc(-c2noc(-c3ccco3)n2)nc1	-12%	13%	-16%	16µM*
COc1cccc(C2CC(=O)N3CN(c4ccccc4F)CSC3=C2C#N)c1 (stereo not drawn)	3.5µM*	4%	-18%	10%
CC(=O)OCC(=O)[C@@]1(O)[C@H](C)C[C@H]2C3C[C@H](F)C4=CC(=O)C=CC4(C)C3[C@@H](O)CC21C (stereo partly drawn)	-5%	nt	nt	nt
CC[n+]1ccc(/C=C/c2ccc(N(C)C)cc2)c2ccccc21	?	-70%	13µM*	16µM*
O=C1C=CC(=O)N1c1ccc(O)cc1	?	-101%	6.3µM*	9%
O=C(O)CN1CCN(CC(=O)O)CC(=O)[O][Hg][O]C(=O)C1	nt	-61%	nt	nt
